From PubChem BioAssay (Tox21) come the findings set out here.

Results filed as inconclusive are left out. Entries that show only a call come without a potency. Active and inactive are the calls of the source. Calls come from the whole dose curve; as a rule, active = well fitted cell-killing curve with a large enough effect in the repeat runs; inconclusive = weak or mixed curves, or effect the other way; inactive = no such curve, though single readings can be large or run the other way.
Potency is the fitted concentration of half-maximal effect.

A short description of the assay: qHTS assay to identify small molecule antagonists of the thyroid receptor (TR) signaling pathway - cell viability counter screen (AID 743064). Note: nearly all actives have a fitted effect of over 50% in size. The note with it: GH3.TRE-Luc viability, CellTiter-Fluor, 24 h; series mostly up to 70.3 µM. The text has this:
National Center for Advancing Translational Sciences [NCATS]
NIH Chemical Genomics Center [NCGC]
U.S. Environmental Protection Agency [EPA]
National Institutes of Environmental Health Sciences [NIEHS]
National Toxicology Program [NTP]
U.S. Food and Drug Administration [FDA]
Thyroid receptor (TR), a nuclear hormone receptor, plays an important role in development, proliferation, differentiation, metabolism, brain function, and cardiovascular system. […] To profile the Tox21 10K compound library in TR signaling, a cell-based GH3-TRE-Luc assay (GH3.TRE-Luc cell line, developed by the laboratory of Dr. Albertinka J. Murk, Wageningen University) was used to measure the inhibition of TR. GH3 (rat pituitary tumor) cells stably expressing a TR activity sensor consisting of two TR response elements and a luciferase reporter gene. The cytotoxicity of the Tox21 compound library against the GH3.TRE-Luc cell line was tested in parallel by measuring the cell viability using CellTiter-Fluor assay (Promega, Madison, WI) in the same wells.
Tox21 Assay Protocol Summary:
GH3.TRE-Luc cells were dispensed at 1500 cells/4 uL/well into 1536-well white solid bottom plates using a Multidrop Combi dispenser (Thermo Fisher Scientific Inc., Waltham, MA). After the assay plates were incubated at 37 C for 4 hours, 23 nL of library compound or DMSO controls was transferred to the assay plates by a pintool station (Kalypsys, San Diego, CA), followed by addition of 1 ul of T3 (1 nM, final concentration in the wells) to stimulate TR transactivation. The assay plates were incubated at 37 C for 23.5 h, and then 1 uL of CellTiter-Fluor reagent (Promega, Madision, WI) of measuring cytotoxicity was added to each well using a Bioraptr Flying Reagent Dispenser (FRD) workstation (Beckman Coulter, Indianapolis, IN, USA). The plates were incubated at 37C and 5% CO2 for additional 30 min, and fluorescence intensity was measured by a ViewLux plate reader (PerkinElmer, Shelton, CT).
(Quantitative high-throughput screening tests each substance at several concentrations.)
With `CC1CN(c2ccccc2)NC1=O` (stereo not given), the Potency result is “inactive”.

Turning to `C=CCc1cc(OC)c(O)c(C(=O)NCCO)c1`, the Potency result was “inactive”.

As to `CCCCNCCCC`, the Potency result is “inactive”.

For `CCC(=O)O[C@]1(C(=O)SCF)[C@H](C)C[C@H]2[C@@H]3C[C@H](F)C4=CC(=O)C=C[C@]4(C)[C@@]3(F)[C@@H](O)C[C@@]21C`, the Potency entry was “inactive”.

As for `O=CCCc1ccccc1`, the Potency entry is “inactive”.

As for `Cc1c(N)cccc1N`, the Potency result was “inactive”.

As for `O=C(O)[C@@H]1CSCN1`, the Potency result is “inactive”.

Take `CC(C)C[C@H](NC(=O)OCC1c2ccccc2-c2ccccc21)C(=O)O`: the Potency entry was “inactive”.

In the case of `COC(=O)C(C)O` (stereo not given), the Potency entry was “inactive”.

For `COc1ccc(S(=O)(=O)Nc2nnc(CC(C)C)s2)cc1`, the Potency result is “inactive”.

With `C=CCCCCCCCCO`, the Potency entry is “inactive”.

`C=CCCC=C`: the Potency entry is “inactive”.

Regarding `Cc1cccc(C)c1NC(=O)CN1CCCCCC1`, the Potency entry was “inactive”.

For the compound `CC(C)O`, the Potency result is “inactive”.

Turning to `CC(C)=CCC[C@](C)(O)[C@@H]1CC=C(C)CC1`, the Potency entry was “inactive”.

As for `O=c1[nH]c(=O)n([C@H]2C[C@H](O)[C@@H](CO)O2)cc1C(F)(F)F`, the Potency entry was “inactive”.

As to `C=CC1CO1` (stereo not given), the Potency result was “inactive”.

On to `O=[N+]([O-])c1nccn1CO[C@@H](CO)[C@H](O)CO`, for which the Potency result was “inactive”.

On to `CCCCCCCCCC/C=C/C#N`, for which the Potency result was “inactive”.

Take `CCCCCCCCCC#N`: the Potency result is “inactive”.

In the case of `Cc1cc2nc(N)sc2cc1C`, the Potency entry was “inactive”.

As for `COC(=O)c1ccc(OC)cc1`, the Potency result was “inactive”.

For `CC(=O)OC(C)OC(C)=O`, the Potency entry is “inactive”.

As to `Cc1ccc(C)c(N)c1`, the Potency entry is “inactive”.

For the compound `CCOC(=O)CS`, the Potency entry was “inactive”.

In the case of `ClC(Cl)Cl`, the Potency result was “inactive”.

With `CC(=O)Nc1ccc(C)c(Cl)c1`, the Potency entry is “inactive”.

Turning to `NC(Cc1ccc(F)cc1)C(=O)O` (stereo not given), the Potency is 2640 nM (active).

For the compound `Cc1cc(NS(=O)(=O)c2ccc(N)cc2)nc(C)n1`, the Potency result is “inactive”.

As to `CCCCCCOc1ccc(N)cc1`, the Potency result was “inactive”.

In the case of `NCCCN1CCN(CCCN)CC1`, the Potency result was “inactive”.

Take `CCCCOc1cc(C(=O)NCCN(CC)CC)c2ccccc2n1`: the Potency was 11400 nM (active).

Regarding `CCCCc1ccc2nc(NC(=O)OC)[nH]c2c1`, the Potency is 114 nM (active).

In the case of `FC(F)(F)C(F)(F)C(F)(F)C(F)(F)C(F)(F)C(F)(F)C(F)(F)C(F)(F)Br`, the Potency entry was “inactive”.

`CC(C)c1ccccc1`: the Potency entry was “inactive”.

Consider `COc1ccc2nc(NC(=O)Nc3ccccc3)sc2c1`, for which the Potency entry was “inactive”.

Regarding `CCNCCO`, the Potency entry is “inactive”.

For `CCOc1ccc2nc(N)sc2c1`, the Potency entry is “inactive”.

Consider `OCCN1CCN(CCO)CC1`, for which the Potency entry is “inactive”.

As for `CCOC(=O)C(Br)c1ccccc1` (stereo not given), the Potency result was “inactive”.
